We go through 33 molecules from PubChem BioAssay AID2061166 (Soto Lab, Mitchell Center for Alzheimers Disease and …, 2025).

A number with no mark means an inactive call. Calls of active or inactive are those of the source.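 How the source made its calls: active means mean tau seeding fluorescence area under 1% of vehicle, meaning inhibition above a set limit; inactive means the rest.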

The target of the assay is Microtubule-associated protein tau (Homo sapiens) (UniProt P10636). As to the kind of experiment: inhibitors of seeded tau aggregation, primary screen, biochemical, seed amplification, ThT fluorescence (AID 2061166). As to conditions: Recombinant tau seeded by AD brain, ThT fluorescence AUC; at 100 µM; hits give high values.
Sequence of Microtubule-associated protein tau (Homo sapiens) (P10636 whole entry, looked up): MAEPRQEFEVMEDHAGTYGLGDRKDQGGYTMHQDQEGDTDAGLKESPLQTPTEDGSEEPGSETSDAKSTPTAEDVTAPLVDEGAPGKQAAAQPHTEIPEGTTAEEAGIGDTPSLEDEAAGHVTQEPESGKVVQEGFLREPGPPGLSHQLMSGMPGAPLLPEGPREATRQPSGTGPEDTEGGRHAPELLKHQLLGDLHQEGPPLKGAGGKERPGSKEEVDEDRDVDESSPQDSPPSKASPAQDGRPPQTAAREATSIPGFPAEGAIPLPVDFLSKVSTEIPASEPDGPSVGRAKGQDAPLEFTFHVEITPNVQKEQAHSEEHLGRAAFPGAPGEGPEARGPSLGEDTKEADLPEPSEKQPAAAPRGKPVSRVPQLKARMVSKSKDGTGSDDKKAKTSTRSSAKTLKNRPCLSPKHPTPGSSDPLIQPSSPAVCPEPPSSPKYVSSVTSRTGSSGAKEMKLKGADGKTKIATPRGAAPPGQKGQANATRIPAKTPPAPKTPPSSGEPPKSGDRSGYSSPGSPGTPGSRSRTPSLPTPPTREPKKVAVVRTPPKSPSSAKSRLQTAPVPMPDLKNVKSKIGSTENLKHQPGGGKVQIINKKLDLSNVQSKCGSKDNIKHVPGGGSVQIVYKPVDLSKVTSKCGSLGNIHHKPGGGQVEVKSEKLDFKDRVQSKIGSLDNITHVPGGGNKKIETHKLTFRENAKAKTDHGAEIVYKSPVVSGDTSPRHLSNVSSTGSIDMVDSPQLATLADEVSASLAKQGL
By inhibition is commonly meant the relative decrease from the control value, in per cent. On to `C#CC1(O)CCC2C3CCC4=Cc5oncc5CC4(C)C3CCC21C` (stereo not drawn), for which the inhibition is 45.1%. For the molecule `CC1(O)Cc2oc3cc(O)c(O)c(C(=O)O)c3c(=O)c2CO1` (stereo not drawn), the inhibition was 33.4%. On to `Nc1nc2[nH]cc(CCc3ccc(C(=O)NC(CCC(=O)O)C(=O)O)cc3)c2c(=O)[nH]1` (stereo not drawn), for which the inhibition was 15.2%. Regarding `COc1cc2nc(N(C)CCCNC(=O)C3CCCO3)nc(N)c2cc1OC` (stereo not drawn), the inhibition is 17.4%. As for `O=S(=O)(O)c1cc(S(=O)(=O)O)c2c(N=Nc3ccccc3)c(O)ccc2c1`, the figure is 39%; as for `CNc1ccc2nc3ccc(=[N+](C)C)cc-3sc2c1`, 100% (active); as for `CCN(CC)C(=S)SSC(=S)N(CC)CC`, -17.5%. For `CC(=O)OCC(=O)C1(O)C(C)CC2C3CCC4=CC(=O)C=CC4(C)C3(F)C(O)CC21C` (stereo not drawn) the value was 46.2%. Regarding `CNS(=O)(=O)CCc1ccc2[nH]cc(C3CCN(C)CC3)c2c1`, the inhibition is -30.8%. For `CCc1nc(N)nc(N)c1-c1ccc(Cl)cc1` the value was -7.97%.

For `CCN(CC)CCNC(=O)c1c(C)[nH]c(/C=C2\C(=O)Nc3ccc(F)cc32)c1C`, the inhibition was 98.6%. As to `Nc1c2c(nc3ccccc13)CCCC2`, the inhibition was 20.6%. In the case of `CN(C)c1ccc(C=CC=O)cc1`, the inhibition was 37.8%.

Take `COc1ccc(Cc2cnc(N)nc2N)cc1OC`: the inhibition was 37.1%. In the case of `CN1CC(C(=O)NC2(C)OC3(O)C4CCCN4C(=O)C(Cc4ccccc4)N3C2=O)CC2c3cccc4[nH]cc(c34)CC21` (stereo not drawn), the inhibition is 34.2%. In the case of `CCc1c2c(nc3ccc(OC(=O)N4CCC(N5CCCCC5)CC4)cc13)-c1cc3c(c(=O)n1C2)COC(=O)C3(O)CC` (stereo not drawn), the inhibition is 46.1%.

For the molecule `Brc1cccc(-c2cc(-c3ccc4c(c3)OCO4)[nH]n2)c1`, the inhibition was -25.9%.

`Nc1cccc2c1CN(C1CCC(=O)NC1=O)C2=O` (stereo not drawn): the inhibition is 42.8%. Take `C#CCNC1CCc2ccccc21` (stereo not drawn): the inhibition was -62.3%.

Take `CC1(C)SC2C(NC(=O)C(N)c3ccc(O)cc3)C(=O)N2C1C(=O)O` (stereo not drawn): the inhibition is -6.81%. In the case of `O=C1CSC(=S)N1`, the inhibition was -4.3%. Consider `Oc1ccc(/C=C/c2cc(O)cc(O)c2)cc1`, for which the inhibition is 16.9%. In the case of `O=C(O)c1ccccc1O`, the inhibition is 11.4%. Take `O=C(OC1CC2CCC(C1)[N+]21CCCC1)C(O)(c1ccccc1)c1ccccc1` (stereo not drawn): the inhibition was 16.5%. For the molecule `COc1ccc2[nH]cc(CCNC(C)=O)c2c1`, the inhibition was -15.9%.

For `CC(=O)c1c(O)c(C)c(O)c2c1OC1=CC(=O)C(C(C)=O)C(=O)C12C` (stereo not drawn), the inhibition is 21.4%. As for `CCN1CCN(Cc2ccc(Nc3ncc(F)c(-c4cc(F)c5nc(C)n(C(C)C)c5c4)n3)nc2)CC1`, the inhibition was 15.2%. For `CN(C)c1ccc2nc3ccc(=[N+](C)C)cc-3sc2c1`, the inhibition was 100% (active). As for `CCN(CC)CC#CCOC(=O)C(O)(c1ccccc1)C1CCCCC1` (stereo not drawn), the figure is -0.433%. For `CN=c1ccc2nc3ccc(N)cc3sc-2c1` the value was 100% (active); for `CCOC(=O)C1=C(C)NC(C)=C(C(=O)OC)C1c1cccc(Cl)c1Cl` (stereo not drawn), 51.7%.

Consider `CC1(C)OC2COC3(COS(N)(=O)=O)OC(C)(C)OC3C2O1` (stereo not drawn), for which the inhibition was 20.5%.

Consider `C#Cc1cccc(Nc2ncnc3cc4c(cc23)OCCOCCOCCO4)c1`, for which the inhibition was -14.6%.
